We go through 29 molecules from PubChem BioAssay (NCI).

Several values for one entry are separate records, joined by “and”; a condition that tells them apart may be missing. Identical values can stand only once. The panel holds about 83,000 compounds, 20% with a hit somewhere; the sample as a whole holds those more often.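 Assay: single dose, 48 h. Readout: percent growth (0 = no net growth; negative = cell death). Active: <10.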 Activity calls are given as the source filed them.

The first experiment concerns CAKI-1 renal. In words: NCI-60 one-dose screen, 48 h (100 = growth as untreated, 0 = no growth, -100 = all killed). To be noted: 10 µM. The method, then: Growth inhibition of the CAKI-1 human tumor cell line is measured as a screen for anti-cancer activity. Cells are grown in 96 well plates and exposed to the test compound for 48 hours. Compounds are tested at a single concentration, which is 10^-5 M for most compounds. The reported endpoint is percent growth (GI% or GIPRCNT), where numbers from 0 - 100% represent growth inhibition, and numbers from -100% - 0 represent cell death. For example, a value of 40 represents 60% growth inhibition. A value of 0 means no net growth occurred over the course of the experiment. A value of -40 indicates 40% of cells at the beginning of the experiment died by the end of the experiment. A value of -100 means all cells are dead at the end of the experiment.
NCI-60 Human Tumor Cell Lines Screen was performed using the standard one-dose NCI protocol, which is described in more detail at https://dtp.cancer.gov/discovery_development/nci-60/default.htm.
Compounds with GIPRCNT values below 10 were considered active. Activity score was based on GIPRCNT using the following formula: […]
Score is 0 for GIPRCNT values of 100 or above, 50 for GIPRCNT values of 0, and 100 for GIPRCNT values of -100.
Regarding `S=C(SSC(=S)N1CCCCC1)N1CCCCC1`, the growth was 95.6% (inactive).

The experiment is the same for the next values; noted with them: 10 µM unless noted.
Regarding `CN1CCN(c2ccc([N+](=O)[O-])c3no[n+]([O-])c23)CC1`, the growth is -75.2% (active).
Same read-out and setting: the figure for `CC[C@@]1(O)C(=O)OCc2c1cc1n(c2=O)Cc2cc3ccccc3nc2-1` is -37.9% (active).
Still for that read-out and setting: the figure for `O=C1c2ccccc2C(=O)C(Cl)C1Cl` (stereo not given) is 64.5% (inactive); for `CCOC(=O)C(NC(=O)C(Cc1ccc(N(CCCl)CCCl)cc1)NC(C)=O)C(C)C` (stereo not given) it is 40.8% (inactive); for `Cc1ccc(C(=O)OC(C(=O)O)C(OC(=O)c2ccc(C)cc2)C(=O)O)cc1` (stereo not given) (tested in a mixture with another compound) it is 50.7% (inactive).
`COc1ccccc1/C=C(/C)[N+](=O)[O-]`: the growth was 85.8% (inactive) and 95.1% (inactive).
On to `COC1=C(C)C(=O)C2=C(C1=O)C(CO)N1C(C#N)C3CC4C(C1C2N1CCOC41)N3C` (stereo not given), for which the growth is -23.1% (active).
On the same count and under the same terms, the figure for `Cc1cc(N=Nc2ccccc2C)ccc1N` is 54.7% (inactive).
As for `CC1=C(CO)C2=C(C)C3(CC3)[C@@](C)(O)C(=O)C2=C1`, the growth was -17% (active).
As to `CCC1(O)CC(OC2CC(N(C)C)C(OC3CC4OC5CC(=O)C(C)OC5OC4C(C)O3)C(C)O2)c2c(cc3c(c2O)C(=O)c2c(O)ccc(O)c2C3=O)C1C(=O)OC` (stereo not given), the growth is -15.4% (active).
Consider `COc1cccc2c1cc([N+](=O)[O-])c1c(C(=O)O)cc3c(c12)OCO3`, for which the growth was 9.19% (active) and 88% (inactive).
Same read-out and setting: with `CC1=C2C(=O)[C@H]3[C@@H](CC=C4C[C@@H](O)CC[C@@]43C)[C@@H]2CC[C@]12O[C@@H]1C[C@H](C)CN[C@H]1[C@H]2C` the figure was 103% (inactive); with `Oc1cccc2cccnc12`, 103% (inactive) and 100% (inactive) and 107% (inactive); with `CO[C@H](/C(C)=C/C=C/C(C)=C/c1coc(C)n1)[C@H](C)[C@H]1C[C@@H](O)[C@@]2(C)O[C@H]2/C=C/[C@@H](C)[C@@H]2C[C@@H](CC(=O)O2)C[C@H]2O[C@@H]2C(=O)O1`, 15% (inactive).
On to `CC[n+]1c(-c2ccccc2)c2cc(N)ccc2c2ccc(N)cc21`, for which the growth was 81% (inactive).
On the same count and under the same terms, the figure for `NCCc1ccc(OCc2ccccc2)c(OCc2ccccc2)c1` is 81.6% (inactive); for `CCCCCCCCCCCC1CCCC(C)N1` (stereo not given) it is 86.6% (inactive); for `CCC(=O)OC1CCn2c1nc1c2C(=O)C(C)=C(N2CC2)C1=O` (stereo not given) it is -8.28% (active).
With `C[C@H]1CCC/C=C/[C@@H]2C[C@H](O)C[C@H]2[C@H](O)/C=C/C(=O)O1`, the growth is -2.67% (active).
Take `CC[C@@]1(O)C[C@H](OC2CC(N(C)C)C(O)C(C)O2)c2c(O)c3c(c(O)c2[C@H]1OC1CC(N(C)C)C(O)C(C)O1)C(=O)c1cccc(O)c1C3=O` (stereo not given in full): the growth was -9.18% (active).
With `COc1ccc(OC)c(/C=C/[N+](=O)[O-])c1`, the growth was -3.49% (active).
Regarding `Cc1c(N)nc([C@H](CC(N)=O)NC[C@H](N)C(N)=O)nc1C(=O)N[C@H](C(=O)N[C@H](C)[C@@H](O)[C@H](C)C(=O)N[C@H](C(=O)NCCc1nc(-c2nc(C(=O)NCCC[S+](C)C)cs2)cs1)[C@@H](C)O)C(OC1OC(CO)C(O)C(O)C1OC1OC(CO)C(O)C(OC(N)=O)C1O)c1cnc[nH]1` (stereo not given in full), the growth was 26.4% [2.5 µM] (inactive).
For `CC(=O)O[C@H]1C[C@@H]2OC3C=C(C)CCC3(C)[C@@]1(C)[C@@]21CO1` (stereo not given in full), the growth was -16.9% (active) and -24.9% (active).
As to `Oc1cc[c]([Hg][Cl])cc1`, the growth is 110% (inactive).
For `CC[C@](O)(C(=O)O)c1cc2n(c(=O)c1CO)Cc1cc3ccccc3nc1-2`, the growth was -28.8% (active).
With `C[C@]12CC[C@H](O)CC1=CC[C@@H]1[C@@H]2CC[C@]2(C)C(=O)CC[C@@H]12`, the growth is 87.3% (inactive).
Still for that read-out and setting: with `CC[C@@]1(O)C[C@H](OC2CC(N(C)C)C(OC3CC(O)C(OC4CCC(=O)C(C)O4)C(C)O3)C(C)O2)c2c(cc3c(c2O)C(=O)c2c(O)ccc(O)c2C3=O)[C@H]1C(=O)OC` (stereo not given in full) the figure was -53.5% (active); with `COC1CC(CC2CCC(C)C(C(C)C(=O)O)O2)OC2(OC(C)(C3CCC(C)(C4OC(C5OC(O)(CO)C(C)CC5C)CC4C)O3)CC2C)C1C` (stereo not given), 8.78% (active).

Staying with this experiment, now noted: 100 µM.
In the case of `S=C(SSC(=S)N1CCCCC1)N1CCCCC1`, the growth was -77.7% (active).
